The values below come from PubChem BioAssay (EPA / NIEHS).

In experiment [1] the target is Hepatocyte nuclear factor 6 (Homo sapiens) (UniProt Q9UBC0). Briefly: ATG_HNF6_CIS: Attagene CIS-FACTORIAL HepG2 Assay for human Hepatocyte Nuclear Factor 6 (HNF6) (AID 2282952; active = hit-call score of the fitted dose curve at least 0.9, where 1 is the maximum; inactive = score below 0.9). The following applies: HepG2 Attagene cis-factorial HNF6 reporter transcription; actives raise or lower the signal. The procedure, abridged: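 Endogenous transcription factor activity in human HepG2 liver cells was captured through cis-regulated reporter constructs. After 24 h treatment, reporter mRNA was measured by RT-PCR with capillary electrophoresis, and activity was fitted in both directions relative to DMSO.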
Chain of Hepatocyte nuclear factor 6 (Homo sapiens) (Q9UBC0 whole entry, looked up): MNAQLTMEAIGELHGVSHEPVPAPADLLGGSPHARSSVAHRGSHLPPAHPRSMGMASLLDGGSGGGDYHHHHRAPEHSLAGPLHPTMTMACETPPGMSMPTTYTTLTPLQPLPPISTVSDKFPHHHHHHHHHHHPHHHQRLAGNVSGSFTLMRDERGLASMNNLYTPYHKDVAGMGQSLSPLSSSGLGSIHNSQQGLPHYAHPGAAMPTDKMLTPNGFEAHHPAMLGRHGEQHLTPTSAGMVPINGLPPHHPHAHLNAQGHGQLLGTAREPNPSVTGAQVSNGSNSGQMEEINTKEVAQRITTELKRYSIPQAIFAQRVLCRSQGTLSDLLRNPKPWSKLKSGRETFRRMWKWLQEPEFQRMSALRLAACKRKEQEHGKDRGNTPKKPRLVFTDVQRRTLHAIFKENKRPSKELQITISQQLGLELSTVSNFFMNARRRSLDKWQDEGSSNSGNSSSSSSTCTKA

Experiment [2] can be described thus: ATG_PBREM_CIS: Attagene CIS-FACTORIAL HepG2 Assay for human Phenobarbital-responsive Enhancer Module (PBREM) (AID 2282955; active = hit-call score of the fitted dose curve at least 0.9, where 1 is the maximum; inactive = score below 0.9). The following applies: HepG2 PBREM cis-reporter, Attagene multiplexed transcription; actives raise or lower the signal. Summed up: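 Endogenous transcription factor activity was read from reporter transcripts in transiently transfected human HepG2 liver cells after 24 h dosing. RT-PCR products were fluorescently labelled, HpaI-cut and sized by capillary electrophoresis; activity fitted bidirectionally against DMSO baseline.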

The nature of experiment [3]: ATG_TGFb_CIS: Attagene CIS-FACTORIAL HepG2 Assay for human Transforming Growth Factor (TGF) (AID 2282967; active = hit-call score of the fitted dose curve at least 0.9, where 1 is the maximum; inactive = score below 0.9). To be noted: HepG2 Attagene CIS TGFb reporter, mRNA transcription; actives raise or lower the signal. Summed up: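 Bidirectional fitting relative to DMSO gave the endpoint. Underlying data: reporter mRNA from HepG2 cells carrying transiently transfected cis-regulated reporter constructs, harvested 24 h after dosing and analyzed by RT-PCR and capillary electrophoresis.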

In experiment [4] the target is X-box-binding protein 1 (Homo sapiens) (UniProt P17861). The experiment can be described thus: ATG_Xbp1_CIS: Attagene CIS-FACTORIAL HepG2 Assay for human X-box Binding Protein 1 (XBP1) (AID 2282972; active = hit-call score of the fitted dose curve at least 0.9, where 1 is the maximum; inactive = score below 0.9). To be noted: HepG2 XBP1 cis-element reporter, Attagene multiplex; actives raise or lower the signal. Summed up: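 Read-out: fluorescent reporter mRNA fragments resolved by capillary electrophoresis after RT-PCR. Human HepG2 liver cells carried transfected cis-promoter reporter units and were exposed to chemicals for 24 hours. Gain or loss of signal fitted relative to DMSO baseline.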
Chain of X-box-binding protein 1 (Homo sapiens) (P17861 whole entry, looked up, the tested form may be a part): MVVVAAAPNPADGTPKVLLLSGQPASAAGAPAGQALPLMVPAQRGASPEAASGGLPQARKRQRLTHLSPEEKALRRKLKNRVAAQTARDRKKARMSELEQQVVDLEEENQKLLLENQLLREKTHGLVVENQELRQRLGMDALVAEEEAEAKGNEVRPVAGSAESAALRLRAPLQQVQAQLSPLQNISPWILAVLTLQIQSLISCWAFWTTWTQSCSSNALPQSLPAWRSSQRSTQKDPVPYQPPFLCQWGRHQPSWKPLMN

Experiment [5] addresses Hepatocyte nuclear factor 4-alpha (Homo sapiens) (UniProt P41235). Briefly: ATG_HNF4a_TRANS: Attagene TRANS-FACTORIAL HepG2 Assay for human Hepatocyte Nuclear Factor 4 alpha (HNF4a) (AID 2282982). To be noted: HepG2 HNF4a transactivation reporter, mRNA readout. The procedure, abridged:
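Endpoint reflects transcriptional activation of a GAL4-UAS reporter by an HNF4a-GAL4 chimera in transfected HepG2 cells, 24 h post-dosing. Fluorescence from RT-PCR products separated by capillary electrophoresis; DMSO baseline.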

Experiment [6] can be described thus: ATG_M_32_TRANS: Attagene TRANS-FACTORIAL HepG2 Assay for M32 Transcription Factor (Internal Marker) (AID 2282984).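 Note: transcript level of a background control reporter unit measured by RT-PCR and capillary electrophoresis.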 The following applies: HepG2 Attagene TRANS M32 internal marker reporter. The procedure, abridged:
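Internal-marker readout from a multiplexed transcription reporter panel. HepG2 cells were transfected with GAL4-UAS reporter units, treated 24 hours, and reporter transcript levels determined by fluorescence after RT-PCR and capillary separation.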

The nature of experiment [7]: ATG_NF_kB_CIS: Attagene CIS-FACTORIAL HepG2 Assay for human Nuclear Factor Kappa B (NF-kB) (AID 2282991; active = hit-call score of the fitted dose curve at least 0.9, where 1 is the maximum; inactive = score below 0.9). To be noted: HepG2 Attagene cis-factorial NF-kB reporter mRNA; actives raise or lower the signal. The procedure, abridged:
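Readout is reporter transcript level, gain or loss versus DMSO, measured 24 h post-dose via RT-PCR, fluorescent labelling and capillary electrophoresis. Human HepG2 liver cells carried transiently transfected CIS reporter constructs reflecting endogenous factors.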

In experiment [8] the target is Retinoic acid receptor RXR-alpha (Homo sapiens) (UniProt P19793). The experiment can be described thus: ATG_RXRa_TRANS: Attagene TRANS-FACTORIAL HepG2 Assay for human Retinoid X Receptor alpha (RXRa) (AID 2283012). Summed up: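 Measures exogenous chimeric NR-GAL4 activity in transfected HepG2 liver cells after 24 h of dosing. Induced reporter mRNA was detected by RT-PCR with capillary electrophoresis, and gain of signal was analysed against DMSO.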
Chain of Retinoic acid receptor RXR-alpha (Homo sapiens) (P19793 whole entry, looked up, the tested form may be a part): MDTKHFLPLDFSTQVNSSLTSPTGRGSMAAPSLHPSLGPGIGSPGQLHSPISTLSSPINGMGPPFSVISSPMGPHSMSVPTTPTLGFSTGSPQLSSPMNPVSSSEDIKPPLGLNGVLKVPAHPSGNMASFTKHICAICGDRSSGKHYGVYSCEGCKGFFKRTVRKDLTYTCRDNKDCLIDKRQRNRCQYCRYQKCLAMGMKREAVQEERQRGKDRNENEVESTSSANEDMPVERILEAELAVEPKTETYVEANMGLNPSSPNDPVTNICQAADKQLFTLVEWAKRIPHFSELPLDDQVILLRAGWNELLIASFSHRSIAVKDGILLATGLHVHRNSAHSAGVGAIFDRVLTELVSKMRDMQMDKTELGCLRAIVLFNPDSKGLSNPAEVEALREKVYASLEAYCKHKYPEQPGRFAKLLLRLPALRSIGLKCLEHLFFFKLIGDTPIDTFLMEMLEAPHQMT

In experiment [9] the target is human Retinoid X Receptor beta (RXRb), RXRB (gene 6257) (UniProt P28702). The experiment can be described thus: ATG_RXRb_TRANS: Attagene TRANS-FACTORIAL HepG2 Assay for human Retinoid X Receptor beta (RXRb) (AID 2283013). Summed up: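 Chimeric receptor-Gal4 activity was assessed in transiently transfected human HepG2 cells after 24 h exposure. Transcripts from GAL4-UAS reporters were quantified by fluorescent RT-PCR and capillary electrophoresis, with DMSO as negative control and baseline.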
Chain of human Retinoid X Receptor beta (RXRb), RXRB (gene 6257) (P28702 whole entry, looked up, the tested form may be a part): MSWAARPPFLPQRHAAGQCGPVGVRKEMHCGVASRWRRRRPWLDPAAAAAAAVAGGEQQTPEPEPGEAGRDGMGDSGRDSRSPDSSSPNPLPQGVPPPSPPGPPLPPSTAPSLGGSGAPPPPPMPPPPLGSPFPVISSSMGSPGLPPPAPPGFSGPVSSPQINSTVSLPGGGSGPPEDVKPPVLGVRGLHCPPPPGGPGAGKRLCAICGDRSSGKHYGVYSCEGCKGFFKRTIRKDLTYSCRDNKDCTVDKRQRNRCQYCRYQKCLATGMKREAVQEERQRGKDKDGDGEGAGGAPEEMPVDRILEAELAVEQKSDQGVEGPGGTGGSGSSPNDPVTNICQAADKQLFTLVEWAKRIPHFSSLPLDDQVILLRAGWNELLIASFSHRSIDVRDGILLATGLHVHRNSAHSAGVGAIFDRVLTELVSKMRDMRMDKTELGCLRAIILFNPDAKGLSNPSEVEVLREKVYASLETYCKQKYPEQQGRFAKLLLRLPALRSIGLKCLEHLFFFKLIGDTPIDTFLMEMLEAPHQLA

In experiment [10] the target is Cellular tumor antigen p53 (Homo sapiens) (UniProt P04637). Briefly: TOX21_p53_BLA_p2_ratio: Tox21 HCT-116 p53 Agonism Beta-lactamase Assay, Ratio, Phase 2 (AID 2283592). The procedure, abridged:
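Cleaved-to-uncleaved substrate ratio (460 vs 530 nm) measured in HCT116 cells with an inducible beta-lactamase reporter linked to p53 activity. Compounds incubated 16 h at 37C before 2 h room-temperature CCF4-AM loading.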

Experiment [11] has the same target. Briefly: TOX21_p53_BLA_p3_ratio: Tox21 HCT-116 p53 Agonism Beta-lactamase Assay, Ratio, Phase 3 (AID 2283596). The procedure, abridged:
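Cells were seeded at 4000/well, rested 5 h at 37C, then dosed with DMSO compound solutions (217-fold dilution) for 16 h. CCF4-AM substrate was loaded for 2 h at room temperature, and the 460/530 nm emission ratio was fitted for gain of signal versus DMSO.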

For experiment [12] the target is unchanged. The experiment can be described thus: TOX21_p53_BLA_p5_ratio: Tox21 HCT-116 p53 Agonism Beta-lactamase Assay, Ratio, Phase 5 (AID 2283599). The procedure, abridged:
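HCT-116 p53-bla cells (4000/well) plated 5 h, dosed with compound (217-fold DMSO dilution) for 16 h at 37 C; CCF4-AM substrate 2 h at room temperature. Activity is the 460/530 nm emission ratio (405 nm excitation), fitted in gain-of-signal direction versus DMSO.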

A short description of experiment [13]: TOX21_p53_BLA_p5_viability: Viability Assessment in the Tox21 HCT-116 p53 Agonism Beta-lactamase Assay, Phase 5 (AID 2283600). Summed up:
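Viability is taken from cellular ATP content, measured by luciferase luminescence in the same wells after the beta-lactamase ratio read. Cells are seeded at 4000 per well and exposed to DMSO-dissolved compounds, diluted 217-fold, for 16 h.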

For experiment [14], the target named is Cellular tumor antigen p53 (Homo sapiens) (UniProt P04637). Briefly: TOX21_p53_BLA_p4_ratio: Tox21 HCT-116 p53 Agonism Beta-lactamase Assay, Ratio, Phase 4 (AID 2283601). The procedure, abridged: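 HCT-116 p53 beta-lactamase reporter cells (4000/well) preincubated 5 h, then compound (217-fold dilution of DMSO stock) for 16 h at 37C. CCF4-AM substrate added 2 h at room temperature; 460/530 nm emission ratio fitted upward versus DMSO.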
Chain of Cellular tumor antigen p53 (Homo sapiens) (P04637 whole entry, looked up): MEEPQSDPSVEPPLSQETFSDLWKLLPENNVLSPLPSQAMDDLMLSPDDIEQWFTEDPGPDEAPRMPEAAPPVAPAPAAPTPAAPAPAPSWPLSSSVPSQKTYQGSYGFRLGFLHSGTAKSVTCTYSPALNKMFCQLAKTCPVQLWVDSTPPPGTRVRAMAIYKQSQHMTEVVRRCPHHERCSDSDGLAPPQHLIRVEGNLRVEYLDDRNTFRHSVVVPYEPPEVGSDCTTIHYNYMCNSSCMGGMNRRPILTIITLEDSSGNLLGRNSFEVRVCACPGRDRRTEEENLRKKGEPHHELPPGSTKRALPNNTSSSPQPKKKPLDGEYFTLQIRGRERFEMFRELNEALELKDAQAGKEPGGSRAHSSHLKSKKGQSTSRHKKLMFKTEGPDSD

Experiment [15] can be described thus: ATG_M_19_CIS: Attagene CIS-FACTORIAL HepG2 Assay for M19 Transcription Factor (Internal Marker) (AID 2282939; active = hit-call score of the fitted dose curve at least 0.9, where 1 is the maximum; inactive = score below 0.9). To be noted: HepG2 Attagene CIS-FACTORIAL M19 internal marker reporter; actives raise or lower the signal. The procedure, abridged: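 Signals come from fluorescence of labelled reporter-specific PCR fragments resolved by capillary electrophoresis, following 24 h treatment of HepG2 cells transfected with cis-promoter reporter units; activity was fitted in both directions relative to DMSO.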

Experiment [16] is described as follows: ATG_M_06_TRANS: Attagene TRANS-FACTORIAL HepG2 Assay for M06 Transcription Factor (Internal Marker) (AID 2282983). The following applies: HepG2 Attagene TRANS M06 internal marker reporter. Summed up:
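Human liver HepG2 cells bearing transiently transfected chimeric NR-GAL4 reporter units were treated with chemicals for 24 h. Total RNA was reverse-transcribed, reporter sequences amplified and labelled, then quantified by capillary electrophoresis. Activity was fitted upward relative to DMSO.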

In experiment [17] the target is Retinoic acid receptor alpha (Homo sapiens) (UniProt P10276). The experiment can be described thus: ATG_DR5_RAR_CIS: Attagene CIS-FACTORIAL HepG2 Assay for human Retinoic Acid Receptor Alpha (RARE), DR5 submotif (AID 2282934; active = hit-call score of the fitted dose curve at least 0.9, where 1 is the maximum; inactive = score below 0.9). To be noted: HepG2 Attagene cis-factorial RARE DR5 reporter, mRNA; actives raise or lower the signal. The procedure, abridged: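 HepG2 cells transiently transfected with multiplexed reporter units; DR5 cis-element drives reporter through endogenous transcription factors. After 24 h dosing, reporter mRNA quantified by RT-PCR, fluorescent labeling, HpaI digestion and capillary electrophoresis; bidirectional fitting versus DMSO.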
Chain of Retinoic acid receptor alpha (Homo sapiens) (P10276 whole entry, looked up): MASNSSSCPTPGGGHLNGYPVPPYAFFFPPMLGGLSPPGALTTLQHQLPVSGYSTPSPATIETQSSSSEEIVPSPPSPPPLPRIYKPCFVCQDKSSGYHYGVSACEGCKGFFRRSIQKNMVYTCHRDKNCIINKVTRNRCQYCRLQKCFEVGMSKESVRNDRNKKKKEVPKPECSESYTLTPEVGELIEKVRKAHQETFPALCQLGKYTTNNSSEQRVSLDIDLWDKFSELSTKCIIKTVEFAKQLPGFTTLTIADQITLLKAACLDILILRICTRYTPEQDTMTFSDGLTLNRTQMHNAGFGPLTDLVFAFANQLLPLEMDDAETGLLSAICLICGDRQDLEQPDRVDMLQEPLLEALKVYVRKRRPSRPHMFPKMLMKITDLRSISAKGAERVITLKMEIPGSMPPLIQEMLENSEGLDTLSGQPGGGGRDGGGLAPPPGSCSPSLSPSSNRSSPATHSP

Experiment [18] is described as follows: ATG_GRE_CIS: Attagene CIS-FACTORIAL HepG2 Assay for human Glucocorticoid Response Elements (GRE) (AID 2282947; active = hit-call score of the fitted dose curve at least 0.9, where 1 is the maximum; inactive = score below 0.9). The following applies: HepG2 GRE cis-reporter, Attagene multiplex mRNA; actives raise or lower the signal. Summed up:
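Fluorescence intensity of reporter-specific cDNA fragments, separated by capillary electrophoresis, provides the signal. Constructs carry cis-regulating promoters in transiently transfected HepG2 liver cells; 24 h incubation; fitting is bidirectional against DMSO.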

Experiment [19] is described as follows: ATG_MRE_CIS: Attagene CIS-FACTORIAL HepG2 Assay for human Metal Responsive Element (MRE) (AID 2282954; active = hit-call score of the fitted dose curve at least 0.9, where 1 is the maximum; inactive = score below 0.9). The following applies: HepG2 MRE cis-reporter transcription, Attagene multiplex; actives raise or lower the signal. The procedure, abridged:
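Measured here is mRNA induction from an MRE cis-element reporter in HepG2 after 24 h, quantified by fluorescence of labelled RT-PCR products on capillary electrophoresis; gain- and loss-of-signal fits use DMSO as baseline.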

Experiment [20] is described as follows: TOX21_p53_BLA_p2_viability: Viability Assessment in the Tox21 HCT-116 p53 Agonism Beta-lactamase Assay, Phase 2 (AID 2283591).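 Note: compound exposure lasted 16 h at 37 °C; actives lower the ATP signal meaning cytotoxicity.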 The procedure, abridged:
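HCT116 p53-bla cells, 4000/well, dosed after 5 h plating (217-fold dilution of DMSO stocks) and incubated 16 h at 37C. Viability taken as cellular ATP by CellTiter-Glo luminescence after 30 min RT; signal loss marks cytotoxicity.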

Molecules are shown by their SMILES. Inconclusive results are not listed. Calls of active or inactive are those of the source. Rule for the calls, unless noted: active = hit-call score of the fitted dose curve at least 0.9, where 1 is the maximum; inconclusive = response in the unintended direction; inactive = score below 0.9.

Chain of Hepatocyte nuclear factor 4-alpha (Homo sapiens) (P41235 whole entry, looked up, the tested form may be a part): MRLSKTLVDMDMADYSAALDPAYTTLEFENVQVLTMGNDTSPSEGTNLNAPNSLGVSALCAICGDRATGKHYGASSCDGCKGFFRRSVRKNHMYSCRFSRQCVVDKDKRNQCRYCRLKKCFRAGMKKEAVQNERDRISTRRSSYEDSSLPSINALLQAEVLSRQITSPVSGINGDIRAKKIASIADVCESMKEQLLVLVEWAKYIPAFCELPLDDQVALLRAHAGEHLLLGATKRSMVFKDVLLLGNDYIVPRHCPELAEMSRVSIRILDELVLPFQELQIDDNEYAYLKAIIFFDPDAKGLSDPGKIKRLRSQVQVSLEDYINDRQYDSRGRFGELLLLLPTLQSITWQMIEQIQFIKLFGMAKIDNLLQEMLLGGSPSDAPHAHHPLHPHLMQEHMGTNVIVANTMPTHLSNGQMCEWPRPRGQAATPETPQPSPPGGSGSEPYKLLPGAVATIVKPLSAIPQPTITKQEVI

As to `CC/C=C\CC1=C(C)CCC1=O`, the molecule was called inactive in experiment [1], in experiment [2], in [3], in experiment [4], in experiment [5] and in experiment [6]. In addition, the outcome in experiment [7], in experiment [8], in experiment [9], in experiment [10], in experiment [11] and in experiment [12] was inactive. Moreover, the result in experiment [13] and in experiment [14] was inactive.

As to `CCCCn1cc[n+](C)c1`, the result in experiment [15], in [1], in experiment [3], in experiment [4], in [5] and in [16] was inactive. For the same molecule, the outcome in experiment [8] and in experiment [9] was inactive.

Turning to `CCCOCCC`, the molecule was called inactive in experiment [17], in experiment [15], in experiment [18], in [1], in experiment [19] and in [2]. Moreover, the outcome in experiment [3], in experiment [4], in [5], in experiment [16], in experiment [7] and in experiment [9] was inactive. Besides, the molecule was called inactive in experiment [20], in experiment [10], in experiment [12] and in [14].

With `Nc1nnc(-c2ccc([N+](=O)[O-])o2)o1`, the outcome in experiment [17], in experiment [15], in experiment [18], in experiment [2], in [5] and in [7] was inactive. In addition, the molecule was classed as inactive in experiment [9], in [20], in experiment [11] and in experiment [13]. The AC50 – broadly, the concentration at which the activity in the assay is half-maximal – in experiment [10] was 85.7 µM (active); in experiment [14], 70.1 µM (active).

For the molecule `CCCC(=O)OC`, the molecule was classed as inactive in experiment [17], in experiment [15], in experiment [18], in experiment [1], in experiment [19] and in experiment [3]. For the same molecule, the call in experiment [4], in experiment [16], in [10], in experiment [11] and in experiment [12] was inactive.
